For part of these data: Entries with a potency or affinity are not part of this list. Calls of active or inactive are those of the source.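 The calls were made as follows, unless noted: active = primary screen hit whose calcium fluorescence ratio, in both repeats, exceeds the weak agonist control mean by 3 SD; inactive = the rest.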
How the values were obtained:
[1] = test system: TRPC4 beta (transient receptor potential cation channel C4), mouse; assay: TRPC4 cation channel opening, retest – cell-based, Fluo4 calcium, HEK293 TRPC4beta/mu-opioid, duplicates, 10 µM, confirmation (AID 2426;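 active = fluorescence ratio normalized to control raised more than 50% in primary screen plus both repeat runs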;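 as to activation: percent rise of integrated ratio over buffer wells lacking compound which define 0%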); conditions: Fluo4 calcium fluorescence, at 10 µM; active compounds read high
[2] = test system: transient receptor potential cation channel C4 beta (TRPC4), mouse; assay: TRPC4 cation channel opening, second retest – cell-based, second round, Fluo4, HEK293 TRPC4beta/mu-opioid, 1 µM, confirmation (AID 2461;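 active = primary screen active and over 50% activation in each of two duplicate runs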;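 as to activation: 0% = wells without test compound as baseline of integrated fluorescence ratio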); conditions: Fluo4 calcium fluorescence, at 1 µM; active compounds read high
[3] = test system: TRPC4 (transient receptor potential cation channel C4 beta), mouse; assay: potentiation of DAMGO EC20 TRPC4 response – cell-based, second round, Fluo-4, HEK293 TRPC4beta/mu-opioid, 1 µM, confirmation (AID 2554;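 active = primary screen hit whose fluorescence ratio, in both repeats, exceeds the weak agonist control mean by 3 SD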); conditions: DAMGO EC20, Fluo-4 calcium flux, at 1 µM; active compounds read high
[4] = test system: TRPC4 beta (transient receptor potential cation channel C4), mouse; assay: potentiation of DAMGO EC20 TRPC4 response – cell-based, Fluo-4, HEK293 TRPC4beta/mu-opioid, confirmation (AID 2555); conditions: DAMGO EC20, Fluo-4 calcium flux, at 10 µM; active compounds read high
[5] = biological target: Short transient receptor potential channel 4 (Mus musculus) (UniProt Q9QUQ5); assay: blockers of DAMGO-evoked TRPC4 calcium flux – cell-based, Fluo4, HEK293 TRPC4beta/mu-opioid, confirmation (AID 2636;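 active = calcium signal cut by more than 3 SD below the full-agonist control yet still positive, in both repeats and the earlier primary screen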); conditions: at 10 µM; active compounds read high
[6] = biological target: Short transient receptor potential channel 4 (Mus musculus) (UniProt Q9QUQ5); assay: blockers of DAMGO-evoked TRPC4 calcium flux – cell-based, second round, Fluo4, HEK293 TRPC4beta/mu-opioid, 1 µM, confirmation (AID 2637;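 active = calcium signal ratio cut to more than 3 SD under the fully stimulated control mean yet still positive, in both repeats and the primary screen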); conditions: at 1 µM; active compounds read high
[7] = biological target: Short transient receptor potential channel 4 (Mus musculus) (UniProt Q9QUQ5); assay: potentiation of DAMGO-evoked TRPC4 calcium signal – cell-based, HEK293 TRPC4/mu-opioid, Fluo-4 calcium, EC20 DAMGO, dose response (AID 434941;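 active = earlier screen potentiator hit that boosts the TRPC4 ion channel at some dose, with a dose response; inactive = no potentiation, no dose response, or not a prior hit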;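 also: calcium entry triggered by an EC20 dose of DAMGO at the co-expressed mu-opioid receptor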)
[8] = biological target: Short transient receptor potential channel 4 (Mus musculus) (UniProt Q9QUQ5); assay: block of DAMGO-driven TRPC4 calcium entry – cell-based, HEK293 TRPC4/mu-opioid, Fluo-4 calcium, dose response (AID 434942;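 active = primary screen inhibitor hit that blocks the TRPC4 channel at some tested dose, yielding a dose curve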)
[9] = biological target: Short transient receptor potential channel 6 (Mus musculus) (UniProt Q61143); assay: TRPC6 blockade by TRPC4 inhibitor hits – cell-based, HEK293, membrane potential dye, duplicate, selectivity assay for TRPC4 inhibitor project, confirmation (AID 434948;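 active = active in primary screen and both duplicates, each dropping signal beyond three positive-control SD with fluorescence still positive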); conditions: HEK293 TRPC6, membrane potential dye fluorescence, at 10 µM, stimulated with maximal-effect acetylcholine; active compounds read high
[10] = biological target: Short transient receptor potential channel 6 (Mus musculus) (UniProt Q61143); assay: TRPC6 opening by TRPC4 activator hits – cell-based, HEK293, membrane potential dye, duplicate, selectivity assay for TRPC4 activator project, confirmation (AID 434950;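 active = membrane potential signal rise above negative control mean plus 3 SD in both duplicates, also active in the earlier TRPC4 screen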;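 as to activation: 0% = buffer only wells and 100% = acetylcholine maximal-effect wells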); conditions: HEK293 TRPC6, membrane potential fluorescence, at 10 µM; activation: active compounds read high; outcome: activation
[11] = biological target: Short transient receptor potential channel 6 (Mus musculus) (UniProt Q61143); assay: positive modulators of mouse TRPC6 channel – HEK293 cells, membrane potential dye, duplicate, selectivity assay for TRPC4 potentiator project, confirmation (AID 434952;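 active = compound raising the membrane signal above positive-control mean plus 3 SD in both repeats, and a primary screen hit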); conditions: HEK293 TRPC6, membrane potential dye fluorescence, at 10 µM, maximal acetylcholine added after compound; active compounds read high
[12] = biological target: Short transient receptor potential channel 4 (Mus musculus) (UniProt Q9QUQ5); assay: calcium flux activators in TRPC4/5HT1a cells, counter-screen for TRPC4 activator project, cell-based, second counter screen, HEK293 TRPC4/5HT1a, Fluo-4 (AID 434977;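 active = calcium signal rise above buffer-control mean plus 5 SD in both duplicates, and also a hit in the primary screen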;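 as to activation: plate controls were assay buffer for no effect and maximal serotonin response for full effect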); conditions: Fluo-4 calcium flux, at 10 µM; active compounds read high
[13] = serotonin-gated TRPC4 signal block – cell-based, second counter screen, HEK293 TRPC4/5HT1a, Fluo-4, counter-screen for TRPC4 inhibitor project, confirmation (AID 434978;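 active = primary screen active whose calcium signal fell more than 3 SD beyond the full-serotonin control mean in both duplicate plates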;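 also: serotonin given first at submaximal then at maximal dose after compound preincubation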); conditions: Fluo-4 calcium flux, at 10 µM, serotonin added to trigger calcium flux; active compounds read high
[14] = test system: TRPC4 (mouse), co-expressed with 5HT1a in HEK293; assay: enhancement of serotonin-evoked TRPC4 response – cell-based, second counter screen, HEK293 TRPC4/5HT1a, Fluo-4, counter-screen for TRPC4 potentiator project, confirmation (AID 434979;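 active = signal rise over 3 SD above mean of control wells given weak agonist, in both repeats and first screen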); conditions: Fluo-4 calcium flux, at 10 µM, serotonin added at its EC20 dose; active compounds read high
[15] = nonspecific calcium rise without TRPC4 – cell-based, HEK293 mu-opioid receptor line, counter-screen for TRPC4 activator project, confirmation (AID 449723;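 active = hit in primary screen, with calcium signal over 5 SD above buffer well mean in both duplicates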;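 also: counter screen cells carry the mu-opioid receptor alone and lack TRPC4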); conditions: HEK293 mu-opioid cells, Fluo-4 calcium fluorescence, at 10 µM; active compounds read high
[16] = nonspecific potentiation of DAMGO calcium response – cell-based, HEK293 mu-opioid receptor line, counter-screen for TRPC4 allosteric potentiator project, confirmation (AID 449724;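 active = calcium signal rise more than 3 SD above the low-dose agonist control mean, in both duplicate plates and the primary screen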); conditions: HEK293 mu-opioid receptor cells, Fluo-4 calcium flux, at 10 µM, compound added before EC20 DAMGO stimulus; active compounds read high

Sequence of Short transient receptor potential channel 4 (Mus musculus) (Q9QUQ5 whole entry, looked up): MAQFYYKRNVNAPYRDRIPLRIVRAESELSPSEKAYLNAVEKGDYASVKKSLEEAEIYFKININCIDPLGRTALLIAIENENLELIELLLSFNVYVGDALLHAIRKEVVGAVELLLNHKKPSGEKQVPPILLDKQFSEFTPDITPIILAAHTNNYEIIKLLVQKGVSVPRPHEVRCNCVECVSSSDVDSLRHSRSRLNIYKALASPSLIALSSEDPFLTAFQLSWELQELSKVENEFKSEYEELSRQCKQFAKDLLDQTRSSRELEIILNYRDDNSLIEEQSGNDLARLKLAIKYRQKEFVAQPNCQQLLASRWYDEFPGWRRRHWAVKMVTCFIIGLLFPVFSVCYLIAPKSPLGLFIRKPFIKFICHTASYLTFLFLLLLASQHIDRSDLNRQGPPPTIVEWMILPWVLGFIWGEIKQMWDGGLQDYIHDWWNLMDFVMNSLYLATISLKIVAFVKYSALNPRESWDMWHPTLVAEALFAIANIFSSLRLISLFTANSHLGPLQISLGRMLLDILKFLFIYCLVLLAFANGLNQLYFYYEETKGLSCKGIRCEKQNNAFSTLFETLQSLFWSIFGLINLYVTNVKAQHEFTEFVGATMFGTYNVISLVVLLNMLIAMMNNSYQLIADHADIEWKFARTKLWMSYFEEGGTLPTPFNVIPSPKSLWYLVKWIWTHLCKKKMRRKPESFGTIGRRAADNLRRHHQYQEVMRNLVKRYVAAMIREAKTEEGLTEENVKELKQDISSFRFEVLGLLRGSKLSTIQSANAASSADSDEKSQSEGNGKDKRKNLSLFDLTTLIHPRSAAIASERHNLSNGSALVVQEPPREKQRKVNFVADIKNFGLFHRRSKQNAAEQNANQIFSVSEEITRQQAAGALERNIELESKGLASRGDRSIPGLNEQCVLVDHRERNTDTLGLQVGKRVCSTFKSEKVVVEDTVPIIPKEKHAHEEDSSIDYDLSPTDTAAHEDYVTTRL
Sequence of Short transient receptor potential channel 6 (Mus musculus) (Q61143 whole entry, looked up): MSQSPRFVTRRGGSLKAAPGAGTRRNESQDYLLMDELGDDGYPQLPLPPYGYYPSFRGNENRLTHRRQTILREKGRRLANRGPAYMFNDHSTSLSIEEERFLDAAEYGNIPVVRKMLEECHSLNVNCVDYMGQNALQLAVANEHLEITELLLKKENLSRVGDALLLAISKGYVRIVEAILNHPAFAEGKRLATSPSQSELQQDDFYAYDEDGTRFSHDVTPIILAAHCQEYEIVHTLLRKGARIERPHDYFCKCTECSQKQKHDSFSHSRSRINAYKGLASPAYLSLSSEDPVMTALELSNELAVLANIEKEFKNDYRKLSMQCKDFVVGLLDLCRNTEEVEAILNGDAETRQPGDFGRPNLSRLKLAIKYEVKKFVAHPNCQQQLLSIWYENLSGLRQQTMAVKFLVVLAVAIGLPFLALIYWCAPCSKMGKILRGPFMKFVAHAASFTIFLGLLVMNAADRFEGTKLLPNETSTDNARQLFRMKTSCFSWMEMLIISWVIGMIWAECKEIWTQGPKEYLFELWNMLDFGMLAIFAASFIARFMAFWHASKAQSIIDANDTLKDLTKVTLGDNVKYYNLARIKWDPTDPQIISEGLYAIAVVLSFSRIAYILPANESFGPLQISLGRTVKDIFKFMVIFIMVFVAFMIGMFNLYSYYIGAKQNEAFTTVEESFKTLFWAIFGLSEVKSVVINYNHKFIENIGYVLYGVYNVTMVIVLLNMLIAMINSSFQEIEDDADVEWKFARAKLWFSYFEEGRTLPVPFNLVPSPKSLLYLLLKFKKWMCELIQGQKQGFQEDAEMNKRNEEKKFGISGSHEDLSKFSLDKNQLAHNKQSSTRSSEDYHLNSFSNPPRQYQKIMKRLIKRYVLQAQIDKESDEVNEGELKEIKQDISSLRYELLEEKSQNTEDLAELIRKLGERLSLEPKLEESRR

CCCCN(C)CCCNC(=O)CN1N=C(c2ccc(Cl)cc2)CCC1=O
active: activation [10] 30% | activation [12] 16.6% | potentiation [14] 21.3%
inactive: outcome [1] | outcome [2] | outcome [3] | outcome [4] | outcome [5] | outcome [6] | outcome [7] | outcome [8] | outcome [9] | outcome [11] | outcome [13] | outcome [15] | outcome [16]

CCOc1ccccc1CN1CCNC(=O)C1CC(=O)N(C)CCc1ccccn1 (stereo not given)
active: activation [1] 235% | activation [2] 76% | activation [10] 27% | activation [12] 72.6%
inactive: outcome [3] | outcome [4] | outcome [5] | outcome [6] | outcome [7] | outcome [8] | outcome [9] | outcome [11] | outcome [13] | outcome [14] | outcome [15] | outcome [16]

COC(=O)c1ccccc1N=Nc1c(N)[nH][nH]c1=O
active: activation [1] 87% | potentiation [3] 69% | potentiation [4] 54% | activation [12] 51.2% | potentiation [14] 46.3%
inactive: outcome [2] | outcome [5] | outcome [6] | outcome [7] | outcome [8] | outcome [9] | outcome [10] | outcome [11] | outcome [13] | outcome [15] | outcome [16]

CCn1cc(CN2CCC(n3nccc3NC(=O)CCOc3ccccc3)CC2)cn1
active: activation [1] 78%
inactive: outcome [2] | outcome [3] | outcome [4] | outcome [5] | outcome [6] | outcome [7] | outcome [8] | outcome [9] | outcome [10] | outcome [11] | outcome [12] | outcome [13] | outcome [14] | outcome [15] | outcome [16]

COc1ccc(-c2cc(C(=O)NCC(c3ccccc3)N(C)C)c3ccccc3n2)cc1OC (stereo not given)
inactive: outcome [2] | outcome [3] | outcome [4] | outcome [5] | outcome [6] | outcome [7] | outcome [8] | outcome [9] | outcome [10] | outcome [11] | outcome [12] | outcome [13] | outcome [14] | outcome [15] | outcome [16]
active: activation [1] 98%

Fc1ccc(C(c2nnnn2Cc2cccs2)N2CCN(C3CCCCC3)CC2)cc1 (stereo not given)
inactive: outcome [3] | outcome [4] | outcome [5] | outcome [6] | outcome [7] | outcome [8] | outcome [9] | outcome [11] | outcome [13] | outcome [14] | outcome [15] | outcome [16]
active: activation [1] 251% | activation [2] 67% | activation [10] 60.5% | activation [12] 22.7%

COc1ccc(C(CNC(=O)c2ccc(S(=O)(=O)N(C)C)cc2)N(C)C)cc1 (stereo not given)
active: activation [1] 296% | activation [2] 179% | activation [10] 29%
inactive: outcome [3] | outcome [4] | outcome [5] | outcome [6] | outcome [7] | outcome [8] | outcome [9] | outcome [11] | outcome [12] | outcome [13] | outcome [14] | outcome [15] | outcome [16]

COc1ccc(-c2nn(-c3ccccc3)cc2CNCc2cccnc2)c(F)c1
active: activation [1] 224%
inactive: outcome [2] | outcome [3] | outcome [4] | outcome [5] | outcome [6] | outcome [7] | outcome [8] | outcome [9] | outcome [10] | outcome [11] | outcome [12] | outcome [13] | outcome [14] | outcome [15] | outcome [16]

Cc1ccc(C)c(CN2CCC(CNC(=O)CCc3nnc4ccc(N5CCCCC5)nn34)CC2)c1
inactive: outcome [3] | outcome [4] | outcome [5] | outcome [6] | outcome [7] | outcome [8] | outcome [9] | outcome [10] | outcome [11] | outcome [12] | outcome [13] | outcome [14] | outcome [15] | outcome [16]
active: activation [1] 157% | activation [2] 92%

COc1ccccc1CCC(=O)Nc1cc(S(=O)(=O)N2CCCCC2)ccc1N1CCN(C)CC1
inactive: outcome [3] | outcome [4] | outcome [5] | outcome [6] | outcome [7] | outcome [8] | outcome [9] | outcome [10] | outcome [11] | outcome [13] | outcome [14] | outcome [15] | outcome [16]
active: activation [1] 153% | activation [2] 67% | activation [12] 32.8%

Cc1ccc2[nH]c3c(=O)n(CCc4cnc[nH]4)cnc3c2c1
inactive: outcome [2] | outcome [3] | outcome [4] | outcome [5] | outcome [6] | outcome [7] | outcome [8] | outcome [9] | outcome [11] | outcome [13] | outcome [14] | outcome [15] | outcome [16]
active: activation [1] 126% | activation [10] 27.5% | activation [12] 33.2%

Cc1cc(C)c(C)c(OCCCN(C)C)c1
active: activation [1] 152% | activation [2] 95% | activation [10] 67.5% | activation [12] 47.6% | potentiation [14] 15.7%
inactive: outcome [3] | outcome [4] | outcome [5] | outcome [6] | outcome [7] | outcome [8] | outcome [9] | outcome [11] | outcome [13] | outcome [15] | outcome [16]

COc1ccc(C(=O)NC(=S)NNC(=O)CCc2ccccc2)cc1
inactive: outcome [2] | outcome [3] | outcome [4] | outcome [5] | outcome [6] | outcome [7] | outcome [8] | outcome [9] | outcome [11] | outcome [13] | outcome [14] | outcome [15] | outcome [16]
active: activation [1] 100% | activation [10] 25% | activation [12] 61.1%

CCCCC(=O)NNC(=S)NC(=O)c1ccc(C)cc1
inactive: outcome [2] | outcome [3] | outcome [4] | outcome [5] | outcome [6] | outcome [7] | outcome [8] | outcome [9] | outcome [10] | outcome [11] | outcome [13] | outcome [14] | outcome [15] | outcome [16]
active: activation [1] 240% | activation [12] 15%

O=C(c1cccs1)N1CCN(c2ncc(Br)cn2)CC1
inactive: outcome [3] | outcome [4] | outcome [5] | outcome [6] | outcome [7] | outcome [8] | outcome [9] | outcome [11] | outcome [13] | outcome [14] | outcome [15] | outcome [16]
active: activation [1] 215% | activation [2] 91% | activation [10] 35.5% | activation [12] 79.8%
